Assay results taken from PubChem BioAssay AID1508615 (Milbrandt Lab, Department of Genetics, Washington …, 2020).
Hit rate of the full screen: of about 1,600 compounds, about 20 (1%) were called active. What follows is part of a selection rich in actives, with near analogues and random picks from the rest. Unmarked numbers belong to inactive results.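 The calls were made as follows: active = ratio of uncleaved NAD to its breakdown product ADP-ribose above 4, meaning the enzyme was inhibited; inactive = the rest.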

These compounds were tested against NAD(+) hydrolase SARM1 (Homo sapiens) (UniProt Q6SZW1) (assay: SARM1 TIR NADase inhibitors by HPLC, primary screen, cell lysate, HPLC readout (AID 1508615;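 also: substrate NAD at 5 µM with 60 min at 37 °C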)). Conditions: HEK293T SAM-TIR lysate, at 5 µM, hits give high values.
NAD(+) hydrolase SARM1 (Homo sapiens), sequence (Q6SZW1 whole entry, looked up): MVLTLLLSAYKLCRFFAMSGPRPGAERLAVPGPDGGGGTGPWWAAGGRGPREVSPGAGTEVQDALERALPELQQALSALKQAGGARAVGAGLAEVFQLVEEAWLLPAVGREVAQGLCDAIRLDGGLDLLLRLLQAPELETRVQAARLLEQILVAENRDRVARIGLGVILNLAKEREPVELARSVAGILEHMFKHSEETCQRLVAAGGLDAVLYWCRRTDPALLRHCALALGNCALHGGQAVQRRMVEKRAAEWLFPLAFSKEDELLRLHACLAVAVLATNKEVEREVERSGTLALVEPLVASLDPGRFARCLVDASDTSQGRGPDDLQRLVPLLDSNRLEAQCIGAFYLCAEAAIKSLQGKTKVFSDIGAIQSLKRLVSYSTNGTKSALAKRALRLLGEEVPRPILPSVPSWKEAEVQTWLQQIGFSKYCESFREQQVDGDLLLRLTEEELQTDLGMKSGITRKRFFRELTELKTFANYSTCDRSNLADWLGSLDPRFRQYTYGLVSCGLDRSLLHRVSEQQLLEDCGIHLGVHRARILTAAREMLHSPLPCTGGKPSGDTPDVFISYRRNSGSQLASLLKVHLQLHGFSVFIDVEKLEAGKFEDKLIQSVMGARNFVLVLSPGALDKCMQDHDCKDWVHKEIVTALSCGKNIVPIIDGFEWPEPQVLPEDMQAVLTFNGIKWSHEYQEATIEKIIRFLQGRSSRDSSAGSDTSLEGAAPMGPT

Compound	NAD/ADPR ratio
CN1CN(C)C(c2ccncc2)=C1c1ccncc1	3
COC1CC(C)C(OC)c2cc(O)cc(c2O)NC(=O)/C(C)=C/C=C\C(C)C(OC(N)=O)/C(C)=C\C(C)C1OC (stereo unspecified)	3
Cc1cccc2c1c1ccc3c(c1n2C)C(=O)C=CC3=O	8.3 (active)
CC(=O)Nc1cc(NC(C)=O)ncn1	3
CN(C)c1nc(=NCc2ccco2)ss1	9.7 (active)
Cc1ccc(/C=C2\CCOC2=O)cc1	3
CC(C)C(=O)Nc1cccnc1	3
NC(N)=NC(=S)Nc1ccc(Cl)cc1	3
CC1(C)CC(=O)C(CC(=O)c2ccccc2)=C(NN=C(N)N)C1	3
Cn1ncc2c(Nc3ccccc3Cl)nc(Nc3ccccc3Cl)nc21	3
O=c1[nH]c(C(F)(F)C(F)(F)C(F)(F)F)no1	3
O=C(Oc1ccccc1)c1cccc2cccc(C(=O)Oc3ccccc3)c12	3
O=C(OCC1CCC=CO1)C1CCC=CO1 (stereo unspecified)	3
CCCc1cc(=O)oc2c3c(c4c(c12)OC(C)(C)C=C4)OC(C)C(C)C3O (stereo unspecified)	3
CC(C)(NC(=O)c1cc(Cl)c2ccccc2c1O)C(=O)O	3
Cc1c(C(C)(C(=O)O)c2c(C)n(C)c3ccccc23)c2ccccc2n1C	3
COc1ccc(C(=S)N2CCN(c3ccccc3Cl)CC2)cc1OC	3
CCOC(=O)c1ccc2c(c1)NCc1cccc(OC)c1O2	3
O=C(c1cccnc1)c1cc(-c2ccccn2)c(=O)n2ccccc12	3
O=[N+]([O-])c1ccc(/C=C/c2ccncc2)cc1	3
COc1ccc2nc3cc(Cl)ccc3c(C#N)c2c1	3
CC(=O)Nc1ccc(Cc2nc3c([nH]2)c(=O)n(C)c(=O)n3C)cc1	3
Clc1ccc(-c2n[nH]c3c2Cc2ccccc2-3)cc1Cl	3
Cc1ccc(C(C)C)cc1NC(=O)Nc1ccc([N+](=O)[O-])cc1	3
CCN(CC)CCNC(=O)c1ccc(NCN2C(=O)NC(c3ccccc3)(c3ccccc3)C2=O)cc1	3
O=C(NC1CCCCC1)c1cc2ccccc2cc1O	3

Compound	NAD/ADPR ratio
Cc1cc(O)c(-c2cc(O)c(C)cc2O)cc1O	5.8 (active)
O=C(O)c1ccc(OCCOc2ccccc2)cc1	3
Cc1nnc(Cc2ccccc2)c2n[nH]c(C)c12	3
O=C(O)c1ccc(NCc2nc3ccccc3[nH]2)cc1	3
CCCCN1CCNC1=S	3
CCCCSc1nc(C(=O)O)cc(=O)[nH]1	3
CN(C)C(=O)c1cccc(COc2ccc(N3C(N)=NC(N)=NC3(C)C)cc2Cl)c1	3
O=C1c2cccc(Oc3ccccc3)c2C(=O)c2cccc(Oc3ccccc3)c21	3
Nc1ccnn1-c1ccccc1	3
Cc1ccc2c(c1)c1ccc3c(c1n2C)C(=O)C=CC3=O	5.6 (active)
NC(N)=Nc1nc2ccc([N+](=O)[O-])cc2[nH]1	3
Cc1cc2c(cc1[N+](=O)[O-])NC(CNC(C)C)CC2 (stereo unspecified)	3
S=C1N(c2ccccc2)CN(C2CCCCC2)CN1c1ccccc1	3
COc1cc2c(O)cc(C(=O)O)c(-c3cc(OC)c(OC)c(OC)c3)c2cc1OC	3
Cc1ccc(S(=O)c2ccc([N+](=O)[O-])c3nonc23)cc1 (stereo unspecified)	13.2 (active)
C=CCN1CCN(c2ccncc2S(=O)(=O)N2CCN(C)CC2)CC1	3
O=C(Nc1ccc(Cl)cc1)c1cc2c(cc1O)[nH]c1ccccc12	3
NC(=S)Nc1cccc(Cl)c1	3
CCC(C)Nc1nc2c(c(=O)n(C)c(=O)n2C)n1C (stereo unspecified)	3
CN(C)C(=S)/N=c1\ssc(=S)n1Cc1ccco1	3
O=[N+]([O-])c1cccc(/C=C/c2ccccn2)c1	3
CC(C)(C)NC1=NCCNC(c2ccccc2)=C1	3
COc1cc(CC(=O)C(=O)O)oc(=O)c1	3
O=[N+]([O-])c1ccc(Sc2ncccn2)c([N+](=O)[O-])c1	3
CC1(CN2CCCC2)CCC(NC(=O)C(c2ccccc2)c2ccccc2)C(C)(C)O1 (stereo unspecified)	3
O=C(O)C(c1ccccc1)C1(O)CCCCC1 (stereo unspecified)	3

Compound	NAD/ADPR ratio
CCOc1ccc(NC(=O)C2CCCN(C)C2)cc1 (stereo unspecified)	11.2 (active)
NC(=O)SCC(=O)Nc1ccccc1C(=O)O	3
CCCCCC(=O)N1CCCC1	3
Cc1nc(N)[nH]c(=O)c1CCCNc1ccc(CCC2(CCl)OCCO2)cc1	3
CCOc1nc(OCC)c2cnn(C)c2n1	3
C(=C\c1ccccn1)/c1ccccn1	3
Cn1c2ccccc2c2ccc3c(c21)C(=O)C=CC3=O	12.5 (active)
O=C(/C=C/c1cccnc1)c1ccccc1O	3
OC(C#Cc1ccccc1)(c1ccccc1)c1ccccc1	3
Cn1cnc([N+](=O)[O-])c1Sc1ncn[nH]1	3
CCOC(=O)Cc1c[nH]c(=S)[nH]c1=O	3
CC(NC(=O)c1ccc(Cl)c(Cl)c1)c1ccc(-c2ccccc2)cc1 (stereo unspecified)	3
NNC(=O)CNC(=O)Nc1n[nH]c(=S)s1	3
[O-]/[N+](=C\c1ccccc1)CC1(O)CCCCC1	3
Cc1cnc2cc(Cl)ccc2c1SCC(=O)O	3
c1ccc(-c2cn3ccccc3n2)cc1	3
O=C1CCC(NC(=O)c2ccccc2)C(=O)N1 (stereo unspecified)	3
CC(=O)[C@@]1(O)C(C)CC2C3C=C(C)C4=Cc5c(cnn5-c5ccccc5)C[C@]4(C)C3C(O)C[C@@]21C (stereo partly specified)	3
C=CCN(CC=C)C(=O)Nc1cc(OC)ccc1OC	3.2
CN(C)c1nc(=Nc2cccc(Cl)c2)ss1	11.3 (active)
Cc1nc(-c2ccccc2)c(Cc2ccccc2O)c(=O)[nH]1	3
CC1(C)CC[C@]2(C(=O)n3ccnc3)CC[C@]3(C)[C@H](C(=O)C=C4[C@@]5(C)C=C(C#N)C(=O)C(C)(C)[C@@H]5CC[C@]43C)[C@@H]2C1	6.5 (active)
O=C(O)C(Cc1ccccc1N(CCO)CCO)N1C(=O)c2ccccc2C1=O (stereo unspecified)	3
O=C(O)C(Cc1cn[nH]n1)=NO	3
